Results reported in PubChem BioAssay (NCI).
Compounds without any hit were thinned out: in the full panel of roughly 79,000, 15% have a hit. The source made the active and inactive calls. No stated cut-off is given here; in the data, active means growth inhibition above about 70%; inactive means the rest.

How the values were obtained:
[1] = NCI Yeast Anticancer Drug Screen. Data for the rad50 strain (AID 155);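 further: 0% = growth of vehicle-only cultures of the same strain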; conditions: S. cerevisiae rad50 strain growth inhibition, active compounds read high
Procedure, shortened: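 Compounds were tested on a yeast strain with an engineered DNA damage repair alteration; the reported value is growth inhibition normalised to vehicle treatment.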

[2] = NCI Yeast Anticancer Drug Screen. Data for the mec2-1 strain (AID 157); conditions: S. cerevisiae mec2-1 strain, active compounds read high
Procedure, shortened: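 Cells of the genetically defined mec2-1 yeast strain are incubated with test compound. Inhibition of growth is calculated against vehicle-treated controls.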

[3] = NCI Yeast Anticancer Drug Screen. Data for the sgs1 mgt1 strain (AID 161);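 further: 0% = growth of cultures given vehicle only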; conditions: S. cerevisiae sgs1 mgt1 strain, active compounds read high
Procedure, shortened: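 Test agents were incubated with a DNA-repair-mutant yeast strain. Growth was then read and compared against vehicle-treated controls.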

[4] = NCI Yeast Anticancer Drug Screen. Data for the cln2 rad14 strain (AID 165);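 further: 0% = growth equal to vehicle treated cultures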; conditions: S. cerevisiae cln2 rad14 strain, active compounds read high
Procedure, shortened: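 The screen exposed genetically defined yeast (cln2 rad14) to test compounds and scored growth inhibition relative to vehicle-treated controls.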

[5] = NCI Yeast Anticancer Drug Screen. Data for the bub3 strain (AID 167); conditions: S. cerevisiae bub3 mutant strain, active compounds read high
Procedure, shortened: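 Growth of a checkpoint-deficient yeast mutant is measured after compound exposure. Values represent inhibition relative to vehicle.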

[6] = NCI Yeast Anticancer Drug Screen. Data for the mlh1 rad18 strain (AID 175); conditions: S. cerevisiae mlh1 rad18 strain growth inhibition, active compounds read high
Procedure, shortened: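 Compound-treated yeast growth, normalised to vehicle controls. Strain bears defined DNA repair mutations.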

[7] = at 5.0 µM (retest, dose inferred, filed as 0.5)
[8] = at 50.0 µM (retest, dose inferred, filed as 5.0)

Measured: growth inhibition

CCN(CC)Cc1cc(N=Nc2c(O)ccc3c(N=Nc4ccc(O)c(CN(CC)CC)c4)c(O)ccc23)ccc1O
active: [1]; [8] 86% | [1]; at 50.0 µM 96.4% | [2]; at 50.0 µM 85.4% | [3]; [8] 76% | [3]; at 50.0 µM 94.3% | [6]; [8] 72% | [6]; at 50.0 µM 93.7%
inactive: [1]; [7] 62% | [2]; [7] -2% | [2]; [8] 53% | [3]; [7] 1% | [4]; [7] -7% | [4]; [8] 56% | [4]; at 50.0 µM 56.6% | [5]; [7] -1% | [5]; [8] 61% | [5]; at 50.0 µM 65.8% | [6]; [7] -1%

Cc1ccc(S(=O)(=O)N(c2ccccc2-c2ccccc2)C(C)C(=O)O)cc1 (centres undefined)
active: [1]; at 50.0 µM 92.3% | [2]; [8] 80% | [2]; at 50.0 µM 88.3% | [3]; at 50.0 µM 96% | [4]; [8] 76% | [4]; at 50.0 µM 91.5% | [5]; at 50.0 µM 82.5% | [6]; [8] 87% | [6]; at 50.0 µM 94.3%
inactive: [1]; [7] 2% | [1]; [8] 67% | [2]; [7] 13% | [3]; [7] 20% | [3]; [8] 62% | [4]; [7] 3% | [5]; [7] 4% | [5]; [8] 66% | [6]; [7] 5%

CC(C)(Sc1cc(Cl)c(Cl)c(Cl)c1)C(=O)OCCN1CCOCC1
active: [1]; [7] 78% | [1]; [8] 98% | [1]; at 50.0 µM 98.2% | [2]; [7] 77% | [2]; [8] 98% | [2]; at 50.0 µM 99.6% | [3]; [7] 87% | [3]; [8] 98% | [3]; at 50.0 µM 99.4% | [4]; [8] 96% | [4]; at 50.0 µM 98.3% | [5]; [7] 76% | [5]; [8] 92% | [5]; at 50.0 µM 99.2% | [6]; [8] 98% | [6]; at 50.0 µM 97.5%
inactive: [4]; [7] 59% | [6]; [7] 67%

CC(=O)c1csc2c1C(=O)c1scc(C(C)=O)c1C2=O
active: [3]; at 50.0 µM 90.3% | [4]; at 50.0 µM 88.6% | [5]; at 50.0 µM 90.3% | [6]; at 50.0 µM 87%
inactive: [1]; [7] 26% | [1]; [8] 48% | [1]; at 50.0 µM 48.5% | [2]; [7] 27% | [2]; [8] 49% | [2]; at 50.0 µM 30.9% | [3]; [7] 24% | [3]; [8] 43% | [4]; [7] 14% | [4]; [8] 36% | [5]; [7] 37% | [5]; [8] 47% | [6]; [7] 32% | [6]; [8] 49%

Cc1ccc(-n2cc(-c3ccc(Cl)cc3)c3c(N)ncnc32)cc1
inactive: [1]; [7] 37% | [2]; [7] 15% | [3]; [7] 60% | [4]; [7] -3% | [5]; [7] 14% | [6]; [7] 30%
active: [1]; [8] 95% | [1]; at 50.0 µM 97.1% | [2]; [8] 97% | [2]; at 50.0 µM 94.8% | [3]; [8] 94% | [3]; at 50.0 µM 98.3% | [4]; [8] 96% | [4]; at 50.0 µM 88.3% | [5]; [8] 97% | [5]; at 50.0 µM 92% | [6]; [8] 95% | [6]; at 50.0 µM 96.8%

CC(C)(C)C1=NC(=S)SC2=NC(=O)C3(NN21)c1ccccc1-c1ccccc13
active: [1]; [8] 86% | [1]; at 50.0 µM 90.9% | [2]; at 50.0 µM 74.3% | [3]; [8] 78% | [3]; at 50.0 µM 86.6% | [5]; [8] 72% | [5]; at 50.0 µM 91% | [6]; [8] 77% | [6]; at 50.0 µM 94.9%
inactive: [1]; [7] 6% | [2]; [7] -6% | [2]; [8] 53% | [3]; [7] 5% | [4]; [7] -10% | [4]; [8] 45% | [4]; at 50.0 µM 63% | [5]; [7] -11% | [6]; [7] 6%

C/C=C(\C)C(=O)O[C@@H]1CC(C)(C)CC2C3=CCC4[C@]56CC[C@](O)(OC5)C(C)(C)C6CC[C@@]4(C)C3(C)CC[C@]21C(=O)O (some centres undefined)
active: [1]; [8] 90% | [1]; at 50.0 µM 86.5% | [2]; [8] 88% | [2]; at 50.0 µM 84.7% | [3]; [8] 93% | [3]; at 50.0 µM 87.2% | [4]; [7] 73% | [4]; [8] 94% | [4]; at 50.0 µM 78.8% | [5]; [7] 70% | [5]; [8] 96% | [5]; at 50.0 µM 81.8% | [6]; [8] 94% | [6]; at 50.0 µM 81.2%
inactive: [1]; [7] 53% | [2]; [7] 67% | [3]; [7] 55% | [6]; [7] 69%

O=C(CSC1=NNC2(C(=O)N1)c1ccccc1-c1ccccc12)NC(=S)Nc1ccccc1
inactive: [1]; [7] -3% | [2]; [7] -15% | [3]; [7] -7% | [4]; [7] -8% | [5]; [7] -16% | [6]; [7] -24%
active: [1]; [8] 95% | [1]; at 50.0 µM 96.2% | [2]; [8] 90% | [2]; at 50.0 µM 97% | [3]; [8] 96% | [3]; at 50.0 µM 98% | [4]; [8] 86% | [4]; at 50.0 µM 96.4% | [5]; [8] 94% | [5]; at 50.0 µM 97.5% | [6]; [8] 95% | [6]; at 50.0 µM 97%
